Laboratory results from PubChem BioAssay (NCATS).
Results filed as inconclusive are left out. Where a call stands in place of a potency, no number is given. Activity calls are given as the source filed them. Calls come from the whole dose curve; as a rule, active = well fitted curve in the direction sought with a large enough effect; inconclusive = small, poorly fitted or top-dose-only effect, or another doubt; inactive = no such curve, though single readings can be large; an effect the other way counts as inactive or inconclusive.

Legend:
[1] = molecular target: Glucagon-like peptide 1 receptor (Homo sapiens) (UniProt P43220); experiment: qHTS of GLP-1 Receptor Agonists: LOPAC Validation (AID 624148); conditions: GLP-1R agonist cell assay; series mostly up to 46.1 µM;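 note: higher luminescence signal means agonism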
Glucagon-like peptide 1 receptor (Homo sapiens), sequence (P43220 whole entry, looked up): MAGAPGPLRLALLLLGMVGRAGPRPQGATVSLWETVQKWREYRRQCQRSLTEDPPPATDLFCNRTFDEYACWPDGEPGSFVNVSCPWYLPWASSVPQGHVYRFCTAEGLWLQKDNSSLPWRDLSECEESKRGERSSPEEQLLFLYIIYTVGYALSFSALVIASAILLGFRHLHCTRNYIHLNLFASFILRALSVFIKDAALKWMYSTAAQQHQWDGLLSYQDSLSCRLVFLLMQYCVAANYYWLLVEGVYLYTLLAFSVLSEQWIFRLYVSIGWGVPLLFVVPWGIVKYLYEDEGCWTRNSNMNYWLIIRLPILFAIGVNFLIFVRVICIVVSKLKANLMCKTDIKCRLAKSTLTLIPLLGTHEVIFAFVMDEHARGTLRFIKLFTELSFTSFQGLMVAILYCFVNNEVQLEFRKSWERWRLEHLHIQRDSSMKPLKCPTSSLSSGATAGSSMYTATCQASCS
Outline: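 HEK293 cells stably co-expressing a cAMP-responsive luciferase reporter and a hypersensitive GLP-1R were plated 12 h at 37 °C and exposed to compounds for 4-6 hr at 37 °C, 5% CO2. Luminescence was read 12 min after adding detection reagent.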

[2] = qHTS of Nrf2 Activators: LOPAC Validation (AID 624149); conditions: Nrf2/ARE reporter cell assay; series mostly up to 46.1 µM
Outline: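 Cells (AREc32_Fluc) are plated at 1000 per well in OPTI-MEM containing 5% FBS and left overnight. Compounds are pinned in and incubated 24 hr at 37 deg C, and firefly luciferase is detected with Steady-Glo.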

[3] = HTS Assay for Allosteric Antagonists of the Human D2 Dopamine Receptor: Hit Validation in HTRF (AID 624455); conditions: Cells stably expressing D1 dopamine receptor, inhibition mode; series mostly up to 46.1 µM;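 note: stable D1 dopamine receptor cell line scored for blocking the D1 response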
Outline: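 Inhibition of the D1-mediated response is measured by HTRF in cells that stably express the D1 dopamine receptor. Compounds reaching this step are hits from calcium-flux antagonism testing at EC80 dopamine in inducible Hek293 Trex D2 cells.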

For O=C(O)c1cc(=O)c2ccccc2[nH]1, the outcome [1] was “inactive”, the outcome [2] was “inactive” and the Potency [3] was “inactive”.

In the case of Clc1ccc(N2CCN(Cc3c[nH]c4ncccc34)CC2)cc1, the outcome [1] is reported as “inactive”, the outcome [2] is reported as “inactive” and the Potency [3] is reported as “inactive”.

In the case of O=C(O)CCCC[C@@H]1CCSS1, the outcome [1] is reported as “inactive”, the outcome [2] is reported as “inactive” and the Potency [3] is reported as “inactive”.

With C[N+]1(C)CCC(OC(=O)C(c2ccccc2)c2ccccc2)CC1 the outcome [1] was “inactive”, the outcome [2] was “inactive” and the Potency [3] was “inactive”.

For O=P(O)(O)C(Cl)(Cl)P(=O)(O)O, the outcome [1] was “inactive”, the outcome [2] was “inactive” and the Potency [3] was “inactive”.

With C=CC(C)=C[C@@]1(C)SC(=O)C(C)=C1O the outcome [1] was “inactive”, the outcome [2] was “inactive” and the Potency [3] was “inactive”.

With CC[C@@H](C)[C@H]1O[C@]2(CC[C@H]1C)C[C@@H]1C[C@@H](CC=C(C)[C@@H](O[C@H]3C[C@H](OC)[C@@H](O[C@H]4C[C@H](OC)[C@@H](O)[C@H](C)O4)[C@H](C)O3)[C@@H](C)C=CC=C3CO[C@@H]4[C@H](O)C(C)=C[C@@H](C(=O)O1)[C@]34O)O2 the outcome [1] was “inactive”, the outcome [2] was “inactive” and the Potency [3] was “inactive”.

With O=C(O)CC1CCCc2ccccc2C1O (stereo unspecified) the outcome [1] was “inactive”, the outcome [2] was “inactive” and the Potency [3] was “inactive”.

For O=c1[nH]c2cc([N+](=O)[O-])c([N+](=O)[O-])cc2[nH]c1=O, the outcome [1] was “inactive”, the outcome [2] was “inactive” and the Potency [3] was “inactive”.

With COc1ccc(/C=C/C(=O)Nc2ccccc2C(=O)O)cc1OC the outcome [1] was “inactive” and the outcome [2] was “inactive”.

With CC(=O)SCC[N+](C)(C)C the outcome [1] was “inactive”, the outcome [2] was “inactive” and the Potency [3] was “inactive”.

With C[C@@H](NC(=O)/C(C#N)=C/c1ccc(O)c(O)c1)c1ccccc1 the outcome [1] was “inactive”, the outcome [2] was “inactive” and the Potency [3] was “inactive”.

For CCCN(CC1CC1)c1nc(C)nc(Nc2c(Cl)cc(Cl)cc2Cl)c1Cl, the outcome [1] was “inactive”, the outcome [2] was “inactive” and the Potency [3] was “inactive”.

For CC(C)(C)c1ccc(S(=O)(=O)/C=C/C#N)cc1, the outcome [1] was “inactive”.

In the case of N.N.O=C(O)C1(C(=O)O)CCC1.[Pt], the outcome [1] is reported as “inactive” and the outcome [2] is reported as “inactive”.

With COC1=C(OC)C(=O)c2ccccc2C1=O the outcome [1] was “inactive”, the outcome [2] was “inactive” and the Potency [3] was “inactive”.

For NO, the outcome [1] was “inactive”, the outcome [2] was “inactive” and the Potency [3] was “inactive”.

With C#C[C@]1(O)CC[C@H]2[C@@H]3CCC4=Cc5oncc5CC4(C)[C@H]3CCC21C (stereo partly specified) the outcome [1] was “inactive” and the outcome [2] was “inactive”.

With O=C(O)/C=C/C(O)c1ccc(Cl)cc1 (stereo unspecified) the outcome [1] was “inactive”, the outcome [2] was “inactive” and the Potency [3] was “inactive”.

With Nc1ncnc2c1ncn2[C@@H]1O[C@H](COP(=O)(O)CP(=O)(O)OP(=O)(O)O)[C@@H](O)[C@H]1O the outcome [1] was “inactive”, the outcome [2] was “inactive” and the Potency [3] was “inactive”.

With N#C/C(=C\c1ccc(-c2cc(Cl)ccc2Cl)o1)C(=O)Nc1cccc2ncccc12 the outcome [1] was “inactive”, the outcome [2] was “inactive” and the Potency [3] was “inactive”.

With COc1cc(C(O)CO)ccc1OS(=O)(=O)O (stereo unspecified) the outcome [1] was “inactive”, the outcome [2] was “inactive” and the Potency [3] was “inactive”.

For N.N.N.N.N.N.N.N.N.N.N.N.N.N.O.O.[Ru+4].[Ru+5].[Ru+5], the outcome [1] was “inactive” and the outcome [2] was “inactive”.

In the case of Cc1ccc(C(=O)O[C@H](C(=O)O)[C@@H](OC(=O)c2ccc(C)cc2)C(=O)O)cc1 (tested in a mixture with another compound), the outcome [1] is reported as “inactive”, the outcome [2] is reported as “inactive” and the Potency [3] is reported as “inactive”.

With OC[C@H]1O[C@@H](n2cnc3c(NC4CCCC4)ncnc32)[C@H](O)[C@@H]1O the outcome [1] was “inactive”, the outcome [2] was “inactive” and the Potency [3] was “inactive”.

In the case of CC(C)Cc1ccc([C@H](C)C(=O)O)cc1, the outcome [1] is reported as “inactive”, the outcome [2] is reported as “inactive” and the Potency [3] is reported as “inactive”.

In the case of CN1C2CCC1CC(OC(=O)C(O)c1ccccc1)C2 (stereo unspecified), the outcome [1] is reported as “inactive” and the outcome [2] is reported as “inactive”.

For C=CC(=O)c1ccc(CCCCCC)cc1, the outcome [1] was “inactive” and the outcome [2] was “inactive”.

For Nc1nc(SCc2ccc([N+](=O)[O-])cc2)c2ncn([C@@H]3O[C@H](CO)[C@@H](O)[C@H]3O)c2n1, the outcome [1] was “inactive”, the outcome [2] was “inactive” and the Potency [3] was “inactive”.

With NC(=O)C1=CN(C2OC(COP(=O)(O)OP(=O)(O)OC[C@H]3O[C@@H](n4cnc5c(N)ncnc54)[C@H](OP(=O)(O)O)[C@@H]3O)C(O)C2O)C=CC1 (stereo partly specified) the outcome [1] was “inactive”, the outcome [2] was “inactive” and the Potency [3] was “inactive”.

In the case of NC[C@@H]1O[C@H](C23CC4CC(CC(C4)C2)C3)Cc2c1ccc(O)c2O, the outcome [1] is reported as “inactive” and the outcome [2] is reported as “inactive”.

For CN1CCC[C@H]1c1cccnc1, the outcome [1] was “inactive”, the outcome [2] was “inactive” and the Potency [3] was “inactive”.

For c1cnc2c(c1)ccc1cccnc12, the outcome [1] was “inactive”, the outcome [2] was “inactive” and the Potency [3] was “inactive”.

For O=C1NC(=O)/C(=C/c2ccc3nccnc3c2)S1, the outcome [1] was “inactive”, the outcome [2] was “inactive” and the Potency [3] was “inactive”.

In the case of Cc1ccccc1CNc1ncnc2c1ncn2C1OC(CO)C(O)C1O (stereo unspecified), the outcome [1] is reported as “inactive”, the outcome [2] is reported as “inactive” and the Potency [3] is reported as “inactive”.

In the case of Cc1cc(NC2CCCCC2)nc(-n2nc(C)cc2C)n1, the outcome [1] is reported as “inactive”, the outcome [2] is reported as “inactive” and the Potency [3] is reported as “inactive”.

In the case of Nc1nc(Cl)nc2c1ncn2[C@@H]1O[C@H](COP(=O)(O)OP(=O)(O)OP(=O)(O)O)[C@@H](O)[C@H]1O, the outcome [1] is reported as “inactive” and the outcome [2] is reported as “inactive”.
